Measured values as given in PubChem BioAssay AID1347047 (National Center for Advancing Translational Sciences (NCATS), 2019).
The campaign covered roughly 1,400 compounds. About 10 (0.7%) were called active. Entries that show only a call come without a potency. Another 2% or so got no clear call; they are omitted. Calls come from the whole dose curve; as a rule, active = well fitted inhibition curve with a large enough effect; inconclusive = small, poorly fitted or top-dose-only effect; inactive = flat fitted curve, though single readings scatter. Many of the other results were omitted from the sample, so actives are more common in it than they were.

Each molecule was assayed against Luciferin 4-monooxygenase (Photinus pyralis) (UniProt P08659) (assay: Natriuretic polypeptide receptor (hNpr1) antagonism - Confirmation firefly luciferase (FLuc) inhibition counterscreen). Conditions: purified FLuc enzyme, luminescence, Km substrate; series mostly up to 57.6 µM.
Sequence of Luciferin 4-monooxygenase (Photinus pyralis) (P08659 whole entry, looked up): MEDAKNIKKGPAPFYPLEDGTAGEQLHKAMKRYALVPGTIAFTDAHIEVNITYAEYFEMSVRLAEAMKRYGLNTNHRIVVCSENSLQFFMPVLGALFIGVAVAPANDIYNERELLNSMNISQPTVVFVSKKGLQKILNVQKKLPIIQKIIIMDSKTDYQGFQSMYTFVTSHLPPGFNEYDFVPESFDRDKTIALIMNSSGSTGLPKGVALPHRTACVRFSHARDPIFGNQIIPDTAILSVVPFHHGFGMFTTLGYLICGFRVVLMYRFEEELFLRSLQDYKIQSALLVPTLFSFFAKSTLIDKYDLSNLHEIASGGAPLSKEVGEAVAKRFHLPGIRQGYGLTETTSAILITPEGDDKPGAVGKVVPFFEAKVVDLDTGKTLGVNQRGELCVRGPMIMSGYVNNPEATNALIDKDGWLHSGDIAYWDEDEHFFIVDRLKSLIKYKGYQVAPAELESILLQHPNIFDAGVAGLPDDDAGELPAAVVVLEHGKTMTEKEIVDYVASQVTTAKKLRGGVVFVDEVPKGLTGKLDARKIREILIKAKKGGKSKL
Excerpt: Firefly (Photinus pyralis) luciferase (FLuc) is one of the more frequently used transcriptional reporter genes, and it has also been developed as a cellular sensor for cyclic nucleotides. (Fan F & Wood KV, 2007; Fan F et al., 2008) However, a significant number of compounds that populate chemical libraries have been identified as FLuc ligands which can be mistaken for modulators of the intended targeted pathways, receptors or enzymes. (Auld, DS et al. 2008; Thorne, N et al. 2012) Therefore, the FLuc enzyme assay conducted at sensitive Km level substrate conditions is used to counter-screen for potential FLuc ligands. Auld DS, Thorne N, Nguyen DT & Inglese J A specific mechanism for nonspecific activation in reporter-gene assays. ACS Chem Biol. 2008, 3: 463-470. DOI: 10.1021/cb8000793 Fan F, Binkowski BF, Butler BL, Stecha PF, Lewis MK, Wood KV. Novel genetically encoded biosensors using firefly luciferase. ACS Chem Biol. 2008, 3: 346-351. DOI: 10.1021/cb8000414 Fan F and Wood KV. Bioluminescent assays for high-throughput screening. Assay Drug Dev Technol. 2007, 5: 127-136. […] Chemistry & Biology, 2012, 19: 1060-1072. DOI.org/10.1016/j.chembiol.2012.07.015
PROTOCOL TABLE (as described by Inglese J, Shamu CE and Guy RK. 2007) SEQUENCE No. (e.g., 1, 2, 3, etc.); PARAMETER (e.g., Cells, Incubation, Reagent, etc.); VALUE and DESCRIPTION. FLUC KM ENZYME COUNTERSCREEN (Thorne, N.T. et al. 2012) 1. Reagent. Add 3 uL of D-luciferin substrate buffer per well into Greiner 1536-well white/solid bottom high base, medium bind plates. 2. Compounds. Library compounds and PTC124 control added at 23nL per well, transferred by Pin Tool. 3. Incubation. Incubate plates at room temperature for […], protect from light. 4. Reagent. Add 1uL of P. pyralis luciferase (FLuc) per well of Greiner 1536-well plates. 5. Incubation. Incubate plates at room temperature for 10 min., protect from light. 6. Detector. FLuc luminescence measured using CCD-based camera (Viewlux). NOTES (numbers refer to Sequence numbers above) 1. Substrate buffer: 10 uM D-luciferin final concentration in 50 mM Tris-Acetate, pH 7.6, 10 mM Mg-Acetate, 10 uM ATP, 0.01% Tween-20, and 0.05% BSA buffer added at 3uL/well to 13 x Greiner 1536-well white/solid bottom high base, medium bind plates. 2. PTC124 stock solution prepared (10 mM in DMSO; Auld D.S. et al. 2010). Working dilution for dispense = 10 mM stock dilution (57.5 uM final concentration; 16-pt 1:3 titration in duplicate = final concentration range of 57.5 uM - 4 pM). 23nL of library compounds, PTC124 control or DMSO vehicle control transferred to the 13 substrate-containing Greiner white/solid bottom high base, medium bind plates in 11 interplate 1:3 titrations (see Yasgar, A. et al. 2008) with Pintool. 3. Substrate incubated for 30-50 min. at ambient temperature protected from light with metal lid. 4. Enzyme solution: 10 nM P. pyralis luciferase (FLuc) final concentration in 50 mM Tris-Acetate, pH 7.6 added at 1uL to 13 x Greiner 1536-well white/solid bottom high base, medium bind plates. 5. Substrate and enzyme incubated with test library compounds and controls for 10 min. at ambient temperature protected from light with metal lid. 6. Read final Luminescence on the ViewLux. [Exposure = 30 s.; Gain = High; Speed = Slow; and Binning = 2X.] REFERENCES: Auld DS, Lovell S, Thorne N, Lea WA, Maloney DJ, Shen M, Rai G, Battaile KP, Thomas CJ, Simeonov A, Hanzlik RP and Inglese J. Molecular basis for the high-affinity binding and stabilization of firefly luciferase by PTC124. […] Chemistry & Biology, 2012, 19: 1060-1072. doi.org/10.1016/j.chembiol.2012.07.015 Yasgar A, Shinn P, Jadhav A, Auld DS, Michael S, Zheng W, Austin CP, Inglese J and Simeonov A, Compound Management for Quantitative High-Throughput Screening. J. Assoc. Lab. Auto., 2008, 13: 79-89. doi: 10.1016/j.jala.2007.12.004
Potency is the fitted concentration of half-maximal effect.

Structure (SMILES)	Potency
O=C1NCN(Cc2ccc(Cl)cc2)C12CCN(Cc1ccccc1)CC2	inactive
COc1ccc(C2Cn3nnc(C(=O)N4CCN(C(=O)c5ccc(C)cc5C)CC4)c3CO2)cc1 (configuration not stated)	inactive
O=C(c1ccccc1)N1CCNc2cnc(Nc3cccc(C(F)(F)F)c3)nc2C1	inactive
Cc1ccc(C)c(C(=O)N2CCC3(CC2)N=C(c2ccc(Cl)cc2)NO3)c1	inactive
COc1cccc(-c2noc(CC3CCN(C(=O)c4ccc(F)cc4)CC3)n2)c1	inactive
Cc1ccc2c(c1)nc1n2[C@@H](CNS(=O)(=O)c2ccccc2)COC1	inactive
CC(C)c1cc(C(=O)N2CCC(n3cc(-c4ccccn4)nn3)CC2)n(C)n1	inactive
COc1ccc(C(=O)N2CCC(n3cc(-c4nc(C(C)C)no4)nn3)CC2)cc1F	inactive
COc1cccc(C2Cn3nnc(-c4nc(-c5ccccc5)no4)c3CO2)c1 (configuration not stated)	inactive
Cc1ccc(C(=O)N2CCN(c3cc(-c4ccc(Cl)cc4)[nH]n3)CC2)c(C)c1	inactive
O=[S+]1([O-])NCC2(CCCN(Cc3ccc(C(F)(F)F)cc3)C2)Oc2ncccc21 (configuration not stated)	inactive
COc1ccc(-c2noc(CC3CCN(C(=O)Cc4ccc(OC)c(OC)c4)CC3)n2)cc1	inactive
Fc1ccc(CNC[C@H]2Cn3c(-c4ccc5c(c4)OCCO5)cnc3CO2)cc1	inactive
Cc1ccc2nc(C3CCCN(Cc4ccc(C#N)cc4)C3)[nH]c(=O)c2c1 (configuration not stated)	inactive
CC1=NS(=O)(=O)N(C)C=C1C(=O)OCc1noc(-c2ccco2)n1	inactive
Cc1cccc(-c2cccc(CN)c2)c1	inactive
O=C(NCc1nnc2cc(-c3nc(C4CC4)no3)ccn12)c1ccc(F)cc1Cl	inactive
O=C(c1cccc(F)c1)N1CCOC[C@H](Oc2ccc(C(F)(F)F)cc2)C1	inactive
Cc1cccc(C(=O)N2CCC3(CC2)CC(N(Cc2ccc(F)cc2)C2CC2)CCO3)c1 (configuration not stated)	inactive

Structure (SMILES)	Potency
OC1(Cc2cc(-c3ccccc3)no2)CCN(c2ncncn2)CC1	inactive
O=C(c1ccc2cc[nH]c2c1)N1CCC2(CC1)N=C(c1ccc(Cl)cc1)NO2	inactive
COc1cccc(C2C(C(=O)Nc3ccccc3)=C(C)N=C3SC=C(CC(=O)NCC(C)C)N32)c1 (configuration not stated)	inactive
O=C1c2cnc(-c3ccc(Cl)cc3)nc2OCCN1Cc1ccccc1	2.5 µM (active)
CCN(CCCNC(=O)c1nnn2cc(-c3ccccc3)[nH]c(=O)c12)c1ccccc1	inactive
O=C(c1ccc(F)cc1F)N1CCN(c2cc(-c3ccc(Cl)cc3)[nH]n2)CC1	inactive
COc1ccc(S(=O)(=O)N2CCc3c(C(=O)NCCc4ccccn4)cccc32)cc1	inactive
COc1ccc(CN2C(=O)CO[C@H]3CN(Cc4ccc5c(c4)OCO5)C[C@H]32)cc1	inactive
Cc1cccc(C(=O)N2CCC(Oc3ccc(-c4noc(C(C)C)n4)cc3)C2)c1 (configuration not stated)	inactive
Cc1c[nH]c(CN2CCCC(CCc3ccc(F)cc3F)C2)c(C)c1=O (configuration not stated)	inactive
COc1ccc(C(CC(=O)N(C)Cc2cc(C3CC3)n[nH]2)c2ccccc2)cc1 (configuration not stated)	inactive
Cc1cccc(CN2CCc3nc(C(=O)Nc4ccc(Cl)cc4)oc3CC2)c1	inactive
CC(C)c1nncn1C1CCN(S(=O)(=O)c2cccc(Br)c2)CC1	inactive
O=C1Nc2ccccc2CN(Cc2ccccc2)C12CCNCC2	inactive
CCc1ccc(C(=O)N2CCN(c3cc(-c4ccc(F)cc4)[nH]n3)CC2)cc1	inactive
CN1CCN(C(=O)C(C)(C)Oc2nn(Cc3cccc(Cl)c3)c3ccccc23)CC1	inactive
Cc1nc(-c2ccncc2)ncc1C(C)Nc1ncnc(C)c1C (configuration not stated)	inactive
CC1(CCCCc2ccccc2)COc2ccc(C(=O)N3CC[S+](=O)([O-])CC3)cc2N1 (configuration not stated)	inactive
